# Shh pathway inh = blocks Sonic Hedgehog signaling; inhibition, % (no concentration beside the values); 22,000 tested, 2.1% active; Shh-LIGHT2 Gli-luciferase reporter, 30 h;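 active = mean inhibition across valid replicates above about 65%, limit read from the data; inconclusive = mean under the limit, yet half or more replicates past it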;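 also: pathway switched on by Shh-conditioned medium diluted 1 in 25 in low serum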
# MITF inhib = inhibitors of MITF. inhibition, % (test concentration not listed). 37,000 tested, 0.28% active. TRPM1 promoter luciferase, luminescence, 24 h; in the data active = inhibition above about 85%; inconclusive = no clear call, values can overlap the other calls; inactive = below about 68%;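 also: human melanocyte line stably carrying TRPM1 promoter luciferase reporter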
# NOMO-1 viab = STK33 inhibitor candidate reducing NOMO-1 cell viability. NOMO-1 AML viability, CellTiter-Glo luminescence, 72 h. inhibition, % (no concentration beside the values). 37,000 tested, 7.5% active. AID 2330; in the data active = inhibition above about 80%; inconclusive = no clear call, values can overlap the other calls
# The depositor's hits bear a star; ? = inconclusive; nt = no result given. Sampled rows, rich in hits. Any-hit rate of the full collection: about 7.8%.
SMILES,Shh pathway inh,MITF inhib,NOMO-1 viab
CC(C)NC(=O)Nc1cccc2c1O[C@H](CN(C)Cc1ccc(C(=O)Nc3ccccc3N)cc1)[C@H](C)CN([C@H](C)CO)C2=O,nt,3.0,118.8*
C[C@@H]1CN([C@H](C)CO)C(=O)c2cc(NC(=O)Nc3ccc(F)cc3)ccc2O[C@H]1CN(C)CC1CCCCC1,17.1,-4.8,52.4
COc1ccc(CN(C)C[C@@H]2Oc3ccc(NC(=O)Nc4ccc(C(F)(F)F)cc4)cc3CC(=O)N([C@H](C)CO)C[C@H]2C)cc1,-34.7,2.9,18.4
C[C@H](CO)N1C[C@H](C)[C@H](CN(C)Cc2ccc3c(c2)OCO3)Oc2ccc(NC(=O)C3CCCCC3)cc2C1=O,nt,0.3,93.5*
C=C1CC[C@H]2C(=C)CC[C@@]3(O)C(=C)C(=O)O[C@@H]3[C@@H]12,29.6,7.4,109.9*
C[C@@H]1CN([C@@H](C)CO)C(=O)c2cc(NC(=O)Nc3ccc(C(F)(F)F)cc3)ccc2O[C@H]1CN(C)C(=O)Nc1ccc(C(F)(F)F)cc1,10.2,47.0,104.7*
O=C(c1cc2cc(Br)ccc2oc1=O)N1CCN(CCN2C(=O)c3cccc4cccc(c34)C2=O)CC1,nt,35.4,6.3
C[C@@H]1CN([C@H](C)CO)C(=O)c2cc(NC(=O)Nc3ccc(F)cc3)ccc2O[C@@H]1CN(C)C(=O)Nc1ccc(C(F)(F)F)cc1,-4.5,12.8,48.2
CCCCc1c(O)c2cccc3c4ccccc4n(c1=O)c23,21.7,65.5,-30.4
Cc1ccc(S(=O)(=O)N(C)C[C@H]2Oc3ccc(NS(=O)(=O)c4ccc(Cl)cc4)cc3CC(=O)N([C@@H](C)CO)C[C@H]2C)cc1,-62.5,7.4,49.2
Cc1noc(C)c1S(=O)(=O)Nc1cccc2c1O[C@@H](CN(C)Cc1ccc3c(c1)OCO3)[C@@H](C)CN([C@H](C)CO)C2=O,5.8,-9.4,0.7
CCOC(=O)c1sc(N2C(=O)C(=O)C(C(=O)c3ccc(C)cc3)C2c2ccc(C)o2)nc1C (configuration not stated),nt,-34.7,5.0
O=C1CC(c2ccccc2)Oc2ccccc21 (configuration not stated),-30.3,-4.0,-3.9
C[C@H](CO)N1C[C@H](C)[C@H](CN(C)Cc2ccccc2)Oc2c(NC(=O)Nc3ccc4c(c3)OCO4)cccc2C1=O,-42.4,-0.7,84.2*
COc1cccc(C2C(C(=O)c3cccs3)C(=O)C(=O)N2CCN2CCOCC2)c1 (configuration not stated),nt,-6.9,7.4
Cc1ccc(N(C(C)C(=O)O)S(C)(=O)=O)cc1 (configuration not stated),nt,-45.2,-6.4
O=C(Nc1cccc(C(F)(F)F)c1)c1ccc(NCc2ccco2)c([N+](=O)[O-])c1,nt,26.4,8.4
COC(=O)C1=CO[C@@H](C)[C@H]2CN3CCc4c([nH]c5ccccc45)[C@@H]3C[C@H]12,26.4,4.6,6.1
C[C@@H]1CN([C@@H](C)CO)C(=O)c2cccc(NC(=O)C3CCOCC3)c2O[C@H]1CN(C)C(=O)Nc1ccc(F)cc1,-41.1,2.6,18.9
c1ccc(-c2ccc3ccccc3n2)nc1,-163.3,39.9,104.2*
COCc1cc(O)c(O)c(O)c1-c1c(COC)cc(O)c(O)c1O,26.5,-5.7,96.6*
COC(=O)C1=C(NC(=O)c2ccccc2C)CCS1,nt,2.9,9.3
C[C@H](CO)N1C[C@H](C)[C@H](CN(C)CC2CC2)Oc2ccc(NS(=O)(=O)c3cccs3)cc2C1=O,-4.7,-5.2,-6.1
C[C@@H]1CN([C@H](C)CO)C(=O)c2cc(NS(=O)(=O)c3ccc(Cl)cc3)ccc2O[C@@H]1CN(C)CC1CC1,-11.3,-6.7,4.2
COc1ccc([N+](=O)[O-])cc1NC(=O)C(C)N(c1ccc(C)cc1)S(C)(=O)=O (configuration not stated),nt,33.9,111.8*
SMILES,Shh pathway inh,MITF inhib,NOMO-1 viab
C[C@H]1CN([C@@H](C)CO)C(=O)Cc2cc(NC(=O)NC3CCCCC3)ccc2O[C@H]1CN(C)Cc1ccccc1,?,-5.5,17.0
CN1CCN(CCCn2nnc3c(=O)oc4ccccc4c32)CC1,nt,-16.0,1.9
Cc1noc(C)c1NC(=O)Nc1ccc2c(c1)C(=O)N([C@H](C)CO)C[C@H](C)[C@@H](CN(C)S(=O)(=O)c1ccc(Cl)cc1)O2,3.7,7.9,24.1
Cc1ccc(S(=O)(=O)Nc2ccc3c(c2)CC(=O)N([C@H](C)CO)C[C@H](C)[C@H](CN(C)Cc2ccccc2)O3)cc1,25.0,-1.6,98.1*
C[C@H](CO)N1C[C@H](C)[C@H](CN(C)C(=O)NC2CCCCC2)Oc2ccc(NC(=O)Nc3ccc(C(F)(F)F)cc3)cc2C1=O,19.9,64.1,63.4
COc1ccc(NC(=O)Nc2ccc3c(c2)CC(=O)N([C@H](C)CO)C[C@@H](C)[C@@H](CN(C)Cc2ccc(C(F)(F)F)cc2)O3)cc1,?,20.4,90.2*
C[C@H](CO)N1C[C@H](C)[C@H](CN(C)Cc2ccc(C(=O)O)cc2)Oc2c(NC(=O)Nc3ccc(F)cc3)cccc2C1=O,15.7,7.0,12.6
C[C@H](CO)N1C[C@H](C)[C@H](CN(C)Cc2ccc(C(F)(F)F)cc2)Oc2c(NC(=O)Nc3cccc4ccccc34)cccc2C1=O,-12.5,54.8,112.1*
Cc1ccc(S(=O)(=O)Nc2ccc3c(c2)C(=O)N([C@H](C)CO)C[C@H](C)[C@H](CN(C)S(=O)(=O)c2ccc(C)cc2)OCCCC[C@@H](C)O3)cc1,nt,31.7,94.7*
C[C@@H]1CN([C@@H](C)CO)C(=O)c2cc(NC(=O)Nc3ccc(C(F)(F)F)cc3)ccc2O[C@@H]1CN(C)C(=O)Nc1ccc(C(F)(F)F)cc1,30.8,49.8,113.6*
C[C@H](CO)N1C[C@H](C)[C@H](CN(C)Cc2ccc(C(F)(F)F)cc2)Oc2c(NC(=O)Nc3ccccc3)cccc2C1=O,-27.7,1.0,47.7
COc1ccc(S(=O)(=O)N(C)C[C@@H]2Oc3c(NC(=O)C4CCCCC4)cccc3C(=O)N([C@H](C)CO)C[C@H]2C)cc1,12.8,-6.2,12.2
C[C@H](CO)N1C[C@H](C)[C@H](CN(C)Cc2ccc(C(=O)Nc3ccccc3N)cc2)Oc2c(NC(=O)Nc3ccc(C(F)(F)F)cc3)cccc2C1=O,nt,-18.5,60.2
C[C@@H]1CN([C@@H](C)CO)C(=O)c2cccc(NC(=O)Nc3ccccc3)c2O[C@H]1CN(C)Cc1ccc(C(=O)Nc2ccccc2N)cc1,nt,6.9,124.8*
C[C@@H]1CCCCO[C@@H](CN(C)S(=O)(=O)c2ccc(F)cc2)[C@@H](C)CN([C@H](C)CO)C(=O)c2cc(NS(=O)(=O)c3ccc(Cl)cc3)ccc2O1,-53.4,44.7,112.3*
C[C@H](CO)N1C[C@H](C)[C@H](CN(C)Cc2ccc(-c3ccccc3)cc2)Oc2ccc(NC(=O)Nc3cccc4ccccc34)cc2CC1=O,nt,-4.5,54.5
COc1ccc(CN(C)C[C@H]2OCCCC[C@@H](C)Oc3ccc(NC(=O)CCCCCC(=O)Nc4ccccc4N)cc3C(=O)N([C@H](C)CO)C[C@@H]2C)cc1,nt,-10.6,29.0
COC(=O)C(O)(c1ccc(NC(=S)NC(=O)c2ccc(Cl)cc2Cl)c(OC)c1)C(F)(F)F (configuration not stated),nt,44.3,123.5*
C[C@H]1CC2C([C@@H](O)C[C@@]3(C)C2CC[C@]3(O)C(=O)CO)[C@@]2(C)C=CC(=O)C=C12 (some centres not stated),31.7,-18.0,-10.7
